Measurements taken from PubChem BioAssay (NCATS).
Inconclusive results are not listed. The source made the active and inactive calls. The call rests on the fitted dose curve; in most records, active means well fitted curve in the direction sought with a large enough effect; inconclusive means small, poorly fitted or top-dose-only effect, or another doubt; inactive means no such curve, though single readings can be large; an effect the other way counts as inactive or inconclusive.

Assays:
[1] = Counterscreen for APE1 Inhibitors: Fluorescent Dye Displacement Validation Assay (AID 1707)
Procedure, shortened: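 Signal: ThO fluorescence (ex 480 nm/em 540 nm) on binding 50 nM dsDNA; displacement by test compound reduces it. Conditions: 250 nM dye, 50 mM Tris-HCl pH7.5, 2 mM MgCl2, 50mM NaCl, 0.01% Tween-20.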

[2] = target: Endonuclease 4 (Escherichia coli (strain K12)) (UniProt P0A6C1); assay: Counterscreen for APE1 Inhibitors: qHTS Validation Assay for Inhibitors of Endonuclease IV (AID 1708)
Procedure, shortened: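 The reaction buffer contained 50 mM Tris-HCl pH 7.5, 50 mM NaCl, 2 mM MgCl2, 1 mM DTT and 0.01% Tween-20. Incision of a 50 nM fluorophore/quencher THF substrate by 2 nM enzyme was measured kinetically.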

[3] = qHTS for differential inhibitors of proliferation of Plasmodium falciparum line GB4 (AID 1816); conditions: Potency: Plasmodium falciparum GB4 proliferation inhibition;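 further: parasite growth measured after 72 h incubation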
[4] = qHTS for differential inhibitors of proliferation of Plasmodium falciparum line 3D7 (AID 1876);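 further: parasite growth measured after three days of culture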
[5] = qHTS for differential inhibitors of proliferation of Plasmodium falciparum line D10 (AID 1877);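 further: parasites grown with compound for 72 h before DNA staining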
[6] = qHTS for differential inhibitors of proliferation of Plasmodium falciparum line Dd2 (AID 1882); conditions: Potency: Plasmodium falciparum Dd2 proliferation inhibition;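 further: series mostly up to about 29 µM; compound exposure of 72 h on infected erythrocytes; nearly all actives have a fitted effect of over 65% in size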
Procedure, shortened: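 RBC culture, 0.3% parasitemia / 2.5% Hct final; cpd added by pin tool in DMSO; 72 h, 37 C, 5% CO2; lysis buffer + SYBR Green I, o/n RT dark; FI 485/535; norm. to artemisinin 0.29 uM and DMSO.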

[7] = qHTS for differential inhibitors of proliferation of Plasmodium falciparum line HB3 (AID 1886); conditions: Potency: Plasmodium falciparum HB3 proliferation inhibition;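 further: parasites grown with compound for 72 h before SYBR Green readout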

Measured: Potency

c1ccc(-c2ccccn2)nc1
inactive: all assays above
